For 63 molecules, max dye-equivalent concentration results are on record in PubChem BioAssay AID590 (National Center for Advancing Translational Sciences (NCATS), 2007).

About 6,500 (11%) of roughly 59,000 compounds were called active. Inconclusive results (about 15%) are left out. No stated cut-off is given here; in the data, active means max dye-equivalent concentration above about 10 nM; inconclusive means mostly about 1.1 nM to 9.6 nM; inactive means weaker than that. The sample as a whole holds a higher share of actives than the screen did.

This test in a line: qHTS Assay for Spectroscopic Profiling in A350 Spectral Region. The settings on record: Compound autofluorescence, 340/450 nm, Alexa 350 dye-equivalents; active compounds read high.
Regarding `Cc1noc(C)c1C(=O)Nc1ccccn1`, the max dye-equivalent concentration result was “inactive”.

Regarding `CC(=NCC1CCCO1)c1c(O)[nH]c(=O)[nH]c1=O` (stereo not drawn), the max dye-equivalent concentration result is “inactive”.

Regarding `O=c1[nH]c(=O)n([C@H]2C[C@H](O)[C@H](CO)O2)cc1Br`, the max dye-equivalent concentration entry is “inactive”.

Regarding `O=C(c1cccnc1NCc1ccccc1)N1CCOCC1`, the max dye-equivalent concentration result was “inactive”.

As to `CCCCC(=O)Nc1ccc2c(c1)OCCO2`, the max dye-equivalent concentration entry is “inactive”.

In the case of `CCN1CCc2c(C#N)c(NCc3ccccc3)nc(NCCO)c2C1`, the max dye-equivalent concentration is 500 nM (active).

With `CSc1cccc(NC(=O)CSc2ccccc2)c1`, the max dye-equivalent concentration entry was “inactive”.

With `CC(=O)Nc1ccc(S(=O)(=O)Nc2cccc(NC(=O)C(C)(C)C)c2)cc1`, the max dye-equivalent concentration entry is “inactive”.

As to `Cc1nc(N2CCN(c3ncccn3)CC2)c2oc3ccccc3c2n1`, the max dye-equivalent concentration result was “inactive”.

Take `O=C(CCCCn1c(=O)[nH]c2ccccc2c1=O)NCc1ccc2c(c1)OCO2`: the max dye-equivalent concentration entry is “inactive”.

In the case of `Cc1ccc(C(=O)O)cc1S(=O)(=O)NCC1CCCO1` (stereo not drawn), the max dye-equivalent concentration entry is “inactive”.

Turning to `CC(=O)c1c(C)n(-c2ccc(N(C)C)cc2)c2ccc(OCC(N)=O)cc12`, the max dye-equivalent concentration entry is “inactive”.

For the molecule `Clc1ccc(Nc2nc(-c3cccs3)cs2)nc1`, the max dye-equivalent concentration entry is “inactive”.

Consider `CCOc1c(N2CCCCC2)c(=O)c1=O`, for which the max dye-equivalent concentration result was “inactive”.

On to `CCNc1ncc2ncc(=O)n(CCc3ccccc3)c2n1`, for which the max dye-equivalent concentration was 89 nM (active).

`COc1cccc(N2C(=O)CC(N3CCN(S(=O)(=O)c4ccccc4)CC3)C2=O)c1` (stereo not drawn): the max dye-equivalent concentration result is “inactive”.

On to `Cc1cccc(OCc2nnc(SCn3nnc4ccccc4c3=O)o2)c1`, for which the max dye-equivalent concentration entry was “inactive”.

For the molecule `CCN1CCCC1CNC(=O)Cn1cnc2ccc(S(=O)(=O)N3CCC(C)CC3)cc2c1=O` (stereo not drawn), the max dye-equivalent concentration entry was “inactive”.

As to `O=C(O)CCC(=O)N(Cc1cccs1)Cc1cccs1`, the max dye-equivalent concentration result is “inactive”.

Take `CC[C@]1(O)C[C@@H]2CN(CCc3c([nH]c4ccccc34)[C@@](C(=O)OC)(c3cc4c(cc3OC)N(C)[C@H]3[C@@](O)(C(=O)OC)[C@H](OC(C)=O)[C@]5(CC)C=CCN6CC[C@]43[C@@H]65)C2)C1`: the max dye-equivalent concentration is 54 nM (active).

As for `COc1ccc(-c2nc3cnc(OC)nc3n(Cc3ccc(F)cc3)c2=O)cc1`, the max dye-equivalent concentration was 12 nM (active).

As for `Cc1ccc(C(=O)N2CCCCCC2)cc1Br`, the max dye-equivalent concentration result was “inactive”.

Regarding `NCCNCC1CCNCC1`, the max dye-equivalent concentration result is “inactive”.

As to `O=C(NCc1cccnc1)c1cn(-c2ccccc2)nc1-c1cccs1`, the max dye-equivalent concentration entry was “inactive”.

On to `CCOC(=O)N1CCN(CC(=O)n2c(C)c(C)c3ccccc32)CC1`, for which the max dye-equivalent concentration entry is “inactive”.

For `CCOC(=O)c1[nH]c2ccc(OC)cc2c1NC(=O)CCN1CCN(Cc2ccccc2)CC1`, the max dye-equivalent concentration is 64 nM (active).

For the molecule `COc1ccc(-c2nc3cnc(Oc4ccccc4)nc3n(Cc3cccs3)c2=O)cc1`, the max dye-equivalent concentration is 12 nM (active).

As for `CCn1c(SCC(=O)NCc2ccco2)nnc1-c1ccc(N)cc1`, the max dye-equivalent concentration entry is “inactive”.

In the case of `Cc1nn2c3cc(N4CCOCC4)ccc3nc2c2ccccc12`, the max dye-equivalent concentration entry was “inactive”.

Turning to `CN(Cc1ccccc1)c1nc2c(c(=O)[nH]c(=O)n2C)n1CCSc1nc2ccccc2[nH]1`, the max dye-equivalent concentration entry was “inactive”.

Turning to `Cc1ccccc1OCCC(=O)Nc1c(C)n(C)n(-c2ccccc2)c1=O`, the max dye-equivalent concentration entry is “inactive”.

`CCCCC(=O)Nc1cc(C)c2c(=O)oc3ccccc3c2n1`: the max dye-equivalent concentration result is “inactive”.

As for `O=C1c2ccccc2C(=O)N1CCCSc1ccccc1`, the max dye-equivalent concentration entry was “inactive”.

For `Cc1cnc(CNc2nc(-c3cccnc3)nc3ccccc23)cn1`, the max dye-equivalent concentration result is “inactive”.

As to `CCOC(=O)C1C(=O)NC(N2CCN(c3ccccc3)CC2)=NC1c1ccco1` (stereo not drawn), the max dye-equivalent concentration entry was “inactive”.

As to `Cn1c(=O)[nH]c(=O)c2c1nc(N1CCCCCC1)n2CC(=O)c1ccccc1`, the max dye-equivalent concentration entry is “inactive”.

As to `COc1ccc(-c2nnn(CC(=O)N(CCO)C(C(=O)NC3CCCC3)c3ccc(F)cc3)n2)cc1` (stereo not drawn), the max dye-equivalent concentration result is “inactive”.

Regarding `O=C(Nc1nsc(-c2ccccc2)n1)c1ccncc1`, the max dye-equivalent concentration result is “inactive”.

Regarding `CCC(=O)Nc1ccc2c(c1)nc(CCN1CCN(C)CC1)n2C`, the max dye-equivalent concentration entry was “inactive”.

Take `O=S(=O)(c1ccccc1)N(CC(O)CN1CCCCC1)c1ccccc1` (stereo not drawn): the max dye-equivalent concentration result is “inactive”.

Consider `Cc1cc(C(=O)COC(=O)c2cccs2)c(C)n1-c1c(C)n(C)n(-c2ccccc2)c1=O`, for which the max dye-equivalent concentration result is “inactive”.

Take `CCSC1=C(C#N)C(=O)n2c1cc1c2CCCC1`: the max dye-equivalent concentration entry is “inactive”.

On to `Cc1cc(C)c2c(n1)nn1c(N3CCN(c4cccc(Cl)c4)CC3)cc(C)nc21`, for which the max dye-equivalent concentration is 110 nM (active).

Regarding `CCOc1ccc(N=C2SC(C(=O)O)CC(=O)N2C)cc1` (stereo not drawn), the max dye-equivalent concentration result was “inactive”.

Turning to `COc1ccc2nc(NC(=O)c3ccc(Br)s3)sc2c1`, the max dye-equivalent concentration was 550 nM (active).

Regarding `CC1(C)Cc2c(sc3nc4n(c(=N)c23)CCCCC4)CO1`, the max dye-equivalent concentration entry is “inactive”.

For `c1ccc(CSc2nnc(-c3ccco3)n2Cc2ccccc2)cc1`, the max dye-equivalent concentration result was “inactive”.

On to `c1ccc(-c2nnc3n2NC(c2ccc4c(c2)OCO4)S3)cc1` (stereo not drawn), for which the max dye-equivalent concentration entry was “inactive”.

For `Cc1ccc2cccc(O)c2[n+]1[O-]`, the max dye-equivalent concentration was 16 nM (active).

In the case of `COc1ccc2[nH]cc(CCNc3ncnc4ccc(-c5ccccc5CN(C)C)cc34)c2c1`, the max dye-equivalent concentration entry was “inactive”.

`COc1cccc(-c2nnc(N(C)C(=O)c3ccno3)s2)c1`: the max dye-equivalent concentration was 32 nM (active).

Turning to `NS(=O)(=O)c1cc2c(cc1Cl)NC(C(Cl)Cl)NS2(=O)=O` (stereo not drawn), the max dye-equivalent concentration is 7200 nM (active).

In the case of `CCOC(=O)c1c(-n2cnnn2)sc(C)c1C`, the max dye-equivalent concentration result is “inactive”.

With `Clc1ccc(C(c2ccc(Cl)cc2)n2cc[n+](C[C@@H](OCc3ccc(Cl)cc3Cl)c3ccc(Cl)cc3Cl)c2)cc1`, the max dye-equivalent concentration entry was “inactive”.

Turning to `O=C(Oc1ccc(-c2nc(-c3ccccn3)no2)cc1)c1ccccc1`, the max dye-equivalent concentration result is “inactive”.

Turning to `CCC(C)NC(=O)C1CCC(=O)N1Cc1ccc(C)cc1` (stereo not drawn), the max dye-equivalent concentration result was “inactive”.

On to `COc1cc2[nH]c(=S)n(CCN3CCCCC3C)c(=O)c2cc1OC` (stereo not drawn), for which the max dye-equivalent concentration entry is “inactive”.

Turning to `CC[C@@H]1Cc2cc(O)ccc2C2=C1c1ccc(O)cc1C[C@H]2CC`, the max dye-equivalent concentration is 260 nM (active).

With `COc1ccccc1NC(=O)CSc1nc2sc(C)c(C)c2c(=O)n1Cc1ccco1`, the max dye-equivalent concentration result is “inactive”.

For `O=C(Cn1nnc2ccccc2c1=O)Nc1cc(C(F)(F)F)ccc1N1CCOCC1`, the max dye-equivalent concentration entry is “inactive”.

With `CCc1nnc(NC(=O)C2CCCN2S(=O)(=O)c2ccccc2)s1` (stereo not drawn), the max dye-equivalent concentration was 16 nM (active).

With `COc1ccc2c(c1)CCc1c(C(=O)N3CCc4ccccc4C3)noc1-2`, the max dye-equivalent concentration result was “inactive”.

Take `O=C(O)C1CCN(c2ncnc3ccc(-c4ccccc4C(F)(F)F)cc23)CC1`: the max dye-equivalent concentration entry was “inactive”.
